Source: PubChem BioAssay AID1159580 (chemical genetic matrix, 2015)
Among all 5,500 compounds or so, about 2,000 (36%) were called active. Not shown: some 18% with an inconclusive outcome. Rule as the data show it: active = normalized growth mostly below about 0.91 (no sharp cut-off); inconclusive = no clear call, values can overlap the other calls; inactive = mostly above about 0.92. The list shows a part of the results.

Test: chemical genetic growth profiling, strain panel (AID 1159580);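 also: tested at 20 µM; growth read once vehicle control cultures reached saturation at 30 °C; 1 = growth at the plate median or of vehicle wells; lower values mean less growth of the strain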
Conditions: growth OD

Measured: normalized growth

CCCCC1=NC2(CCCC2)C(=O)N1Cc1ccc(-c2ccccc2-c2nn[nH]n2)cc1
inactive: S. cerevisiae deletion strains, locus YKL009W, strain mrt4, active compounds read low 0.952 | S. cerevisiae deletion strains, locus YKL068W, active compounds read low 0.98 | S. cerevisiae deletion strains, locus YKL085W, strain MDH1 (second series), active compounds read low 0.986 | S. cerevisiae deletion strains, locus YKL085W, strain MDH1, active compounds read low 0.986 | S. cerevisiae deletion strains, locus YKL160W, strain elf1, active compounds read low 1.01 | S. cerevisiae deletion strains, locus YKL190W, strain CNB1, active compounds read low 0.986 | S. cerevisiae deletion strains, locus YKR001C, strain vps1, active compounds read low 0.996 | S. cerevisiae deletion strains, locus YKR026C, strain gcn3, active compounds read low 1.01 | S. cerevisiae deletion strains, locus YKR091W, strain srl3, active compounds read low 1.02 | S. cerevisiae deletion strains, locus YLL001W, strain dnm1, active compounds read low 1.01 | S. cerevisiae deletion strains, locus YLL026W, active compounds read low 1.02 | S. cerevisiae deletion strains, locus YLL041C, strain sdh2, active compounds read low 1.01 | S. cerevisiae deletion strains, locus YLR027C, strain aat2, active compounds read low 0.999 | S. cerevisiae deletion strains, locus YLR039C, strain RIC1, active compounds read low 0.969 | S. cerevisiae deletion strains, locus YLR058C, strain SHM2, active compounds read low 0.964 | S. cerevisiae deletion strains, locus YLR102C, strain apc9, active compounds read low 0.981 | S. cerevisiae deletion strains, locus YLR113W, strain HOG1, active compounds read low 1.02 | S. cerevisiae deletion strains, locus YLR221C, strain rsa3, active compounds read low 1.01 | S. cerevisiae deletion strains, locus YLR258W, strain gsy2, active compounds read low 1.02 | S. cerevisiae deletion strains, locus YLR262C, strain YPT6 (second series), active compounds read low 1.04 | S. cerevisiae deletion strains, locus YLR262C, strain YPT6, active compounds read low 0.947 | S. cerevisiae deletion strains, locus YLR268W, strain sec22, active compounds read low 1.09 | S. cerevisiae deletion strains, locus YLR320W, strain mms22, active compounds read low 1.02 | S. cerevisiae deletion strains, locus YLR330W, strain CHS5, active compounds read low 0.987 | S. cerevisiae deletion strains, locus YLR342W, strain FKS1 (second series), active compounds read low 0.96 | S. cerevisiae deletion strains, locus YLR342W, strain FKS1, active compounds read low 1.02 | S. cerevisiae deletion strains, locus YLR357W, strain rsc2, active compounds read low 1.01 | S. cerevisiae deletion strains, locus YLR370C, strain arc18, active compounds read low 1.01 | S. cerevisiae deletion strains, locus YLR371W, strain rom2, active compounds read low 0.972 | S. cerevisiae deletion strains, locus YLR384C, strain iki3, active compounds read low 1 | S. cerevisiae deletion strains, locus YLR418C, strain cdc73, active compounds read low 0.993 | S. cerevisiae deletion strains, locus YML016C, strain PPZ1, active compounds read low 0.984 | S. cerevisiae deletion strains, locus YML032C, strain rad52, active compounds read low 1.02 | S. cerevisiae deletion strains, locus YML120C, strain ndi1, active compounds read low 0.997 | S. cerevisiae deletion strains, locus YML124C, strain tub3, active compounds read low 0.977 | S. cerevisiae deletion strains, locus YMR058W, strain fet3, active compounds read low 1 | S. cerevisiae deletion strains, locus YMR078C, strain ctf18, active compounds read low 0.991 | S. cerevisiae deletion strains, locus YMR125W, strain sto1, active compounds read low 1.01 | S. cerevisiae deletion strains, locus YMR129W, active compounds read low 1.01 | S. cerevisiae deletion strains, locus YMR205C, strain PFK2, active compounds read low 1.03 | S. cerevisiae deletion strains, locus YMR223W, strain ubp8, active compounds read low 0.957 | S. cerevisiae deletion strains, locus YMR231W, strain pep5, active compounds read low 1.02 | S. cerevisiae deletion strains, locus YMR263W, strain SAP30, active compounds read low 0.998 | S. cerevisiae deletion strains, locus YMR307W, strain GAS1, active compounds read low 0.964 | S. cerevisiae deletion strains, locus YNL067W, strain RPL9B, active compounds read low 1.04 | S. cerevisiae deletion strains, locus YNL071W, strain lat1, active compounds read low 1 | S. cerevisiae deletion strains, locus YNL128W, strain TEP1, active compounds read low 0.968 | S. cerevisiae deletion strains, locus YNL153C, strain GIM3, active compounds read low 1.03 | S. cerevisiae deletion strains, locus YNL183C, strain NPR1, active compounds read low 0.966 | S. cerevisiae deletion strains, locus YNL209W, strain ssb2, active compounds read low 1.01 | S. cerevisiae deletion strains, locus YNL233W, strain BNI4, active compounds read low 1.04 | S. cerevisiae deletion strains, locus YNL248C, strain rpa49, active compounds read low 1.04 | S. cerevisiae deletion strains, locus YNL250W, strain rad50, active compounds read low 0.978 | S. cerevisiae deletion strains, locus YNL271C, strain bni1, active compounds read low 1 | S. cerevisiae deletion strains, locus YNL298W, strain CLA4, active compounds read low 0.971 | S. cerevisiae deletion strains, locus YNL307C, strain MCK1, active compounds read low 0.99 | S. cerevisiae deletion strains, locus YNL322C, strain KRE1 (second series), active compounds read low 1.03 | S. cerevisiae deletion strains, locus YNL322C, strain KRE1, active compounds read low 0.986 | S. cerevisiae deletion strains, locus YNR049C, strain mso1, active compounds read low 1 | S. cerevisiae deletion strains, locus YNR052C, strain pop2, active compounds read low 0.999 | S. cerevisiae deletion strains, locus YOL006C, strain TOP1, active compounds read low 1.1 | S. cerevisiae deletion strains, locus YOL012C, strain htz1 0.917 | S. cerevisiae deletion strains, locus YOL147C, strain pex11, active compounds read low 0.992 | S. cerevisiae deletion strains, locus YOR001W, strain rrp6, active compounds read low 1.01 | S. cerevisiae deletion strains, locus YOR061W, strain CKA2, active compounds read low 0.97 | S. cerevisiae deletion strains, locus YOR069W, strain VPS5, active compounds read low 0.991 | S. cerevisiae deletion strains, locus YOR070C, strain gyp1, active compounds read low 1.01 | S. cerevisiae deletion strains, locus YOR080W, strain dia2, active compounds read low 1 | S. cerevisiae deletion strains, locus YOR083W, strain WHI5, active compounds read low 1.03 | S. cerevisiae deletion strains, locus YOR106W, strain vam3, active compounds read low 1.02 | S. cerevisiae deletion strains, locus YOR136W, strain idh2, active compounds read low 0.967 | S. cerevisiae deletion strains, locus YOR144C, strain elg1, active compounds read low 0.987 | S. cerevisiae deletion strains, locus YOR184W, strain ser1, active compounds read low 0.979 | S. cerevisiae deletion strains, locus YOR231W, strain MKK1, active compounds read low 0.981 | S. cerevisiae deletion strains, locus YOR265W, strain rbl2, active compounds read low 1.01 | S. cerevisiae deletion strains, locus YOR270C, strain vph1, active compounds read low 1.08 | S. cerevisiae deletion strains, locus YOR290C, strain snf2, active compounds read low 1.01 | S. cerevisiae deletion strains, locus YOR316C, strain cot1, active compounds read low 0.984 | S. cerevisiae deletion strains, locus YPL051W, strain arl3, active compounds read low 0.984 | S. cerevisiae deletion strains, locus YPL055C, strain LGE1, active compounds read low 0.959 | S. cerevisiae deletion strains, locus YPL078C, strain atp4, active compounds read low 1.01 | S. cerevisiae deletion strains, locus YPL106C, strain sse1, active compounds read low 1.01 | S. cerevisiae deletion strains, locus YPL240C, strain hsp82, active compounds read low 1 | S. cerevisiae deletion strains, locus YPL241C, strain CIN2, active compounds read low 0.99 | S. cerevisiae deletion strains, locus YPL256C, strain CLN2, active compounds read low 0.985 | S. cerevisiae deletion strains, locus YPR119W, strain clb2, active compounds read low 0.986 | S. cerevisiae deletion strains, locus YPR141C, strain kar3, active compounds read low 0.971 | S. cerevisiae deletion strains, locus YPR163C, strain tif3, active compounds read low 0.995 | S. cerevisiae deletion strains, locus YPR167C, strain met16, active compounds read low 0.991 | S. cerevisiae deletion strains, strain wtn01, active compounds read low 1.02 | S. cerevisiae strains, strain wild type, active compounds read low 0.978
